Experimental data published in PubChem BioAssay (NCI).
Values joined by “and” are separate entries in the source; they are usually repeats but may differ in a detail not shown here. Identical values can stand only once. Compounds without any hit were thinned out: in the full panel of roughly 79,000, 15% have a hit. Values without a mark were called inactive. Active and inactive are the calls of the source. Rule as the data show it: active = growth inhibition above about 70%; inactive = the rest.

Test: NCI Yeast Anticancer Drug Screen. Data for the sgs1 mgt1 strain (AID 161);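 also: 0% = growth of cultures given vehicle only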
Conditions: S. cerevisiae sgs1 mgt1 strain, hits give high values
Method: Growth inhibition of yeast strains with defined genetic alterations is measured as a screen for potential anti-cancer activity. Selected strains with alterations in DNA damage repair or cell cycle control were exposed to compounds and growth inhibition was measured relative to vehicle treated controls. The strain used in this assay is sgs1 mgt1

[1] = at 5.0 µM (retest, dose inferred, filed as 0.5)
[2] = at 50.0 µM (retest, dose inferred, filed as 5.0)

Row | Structure (SMILES) | growth inhibition [1] | growth inhibition [2] | growth inhibition (at 50.0 µM)
1 | COc1ccccc1/C=C1\S/C(=N/Nc2nc(C)c(C(C)=O)s2)NC1=O | 20% | 39% | -0.75%
2 | N#Cc1c(Cl)nc2ccccc2c1N=[N+]=[N-] | -14% | 18% | 56.2%
3 | O=C(O)c1ccccc1Cc1ccc2c(c1)Cc1ccccc1-2 | 6% | 89% (active) | 63.5%
4 | C/C(Cl)=N\OC(=O)Nc1ccc(C)cc1 | -26% | 91% (active) | 74.5% (active)
5 | CC#CS(=O)(=O)c1ccccc1 | 10% | 81% (active) | 80.7% (active)
6 | CCCCC(CCc1ccccc1)(C(=O)O)c1ccccc1 (stereo not given) | 68% | 99% (active) | 99.7% (active)
7 | Nc1ccc2ccccc2c1Cc1c(O)ccc2ccccc12 | 6% | 98% (active) | 98.9% (active)
8 | CCN(CC)C(=O)C1(OC(C)=O)CCCCC1 | 0% | -2% | 9.9%
9 | CS(=O)(=O)OCCN(CCOS(C)(=O)=O)c1ccc(C=Nc2cccc(Cl)c2)cc1 | 17% | 74% (active) | 88.8% (active)
10 | COC(OC)(c1ccccc1)C(I)I | 100% (active) | 100% (active) | 99.3% (active)
11 | O=C(Nc1ccc(S(=O)(=O)NC2CCCCC2)cc1)OCc1ccccc1 | 100% (active) | 12% | 73% (active)
12 | C[n+]1c(-c2cccc(OCCCCCCCCOc3cccc(-c4c5cc(N)ccc5c5ccc(N)cc5[n+]4C)c3)c2)c2cc(N)ccc2c2ccc(N)cc21 | 97% (active) | 98% (active) | 89.8% (active)
13 | c1ccc(N=C2c3ccsc3C(=Nc3ccccc3)c3ccsc32)cc1 | 21% | 93% (active) | 81.7% (active)
14 | CC1=CC(O)C2CC1C2(C)C (stereo not given) | – | – | -12.6% and 3.35% and -8.95%
